Data on 62 molecules can be found in ChEMBL document CHEMBL3988442, “University of Dundee, Small-Polar-MMV Screening Library” (2021).

Molecules are shown by their SMILES. Screen size: about 53,000 compounds; about 900 (1.7%) showed an effect of 50% or more. The entries come from a sample that favours strong results as a whole.

The test relates to Mycobacterium tuberculosis. As to the kind of experiment: Cornell - Phenotypic assay to identify agents that inhibit growth of Mycobacterium tuberculosis. In kind it is functional. Further details: scale not given: direction of the effect not stated beside the values. To be noted: 10 mM as filed; unlikely as a test dose.
Consider `Cc1cc(C)n(CC2CN(CC(=O)NC3CCCCC3)CCO2)n1` (configuration not stated), for which the “Percent Effect” value is -10.09%. In the case of `CNC(=O)C1CN(C(=O)c2cccs2)CCN(S(C)(=O)=O)C1` (configuration not stated) it was 18.15%; in that of `CC(=O)NCc1cc2n(n1)CCN(Cc1cccc(Cl)c1Cl)C2`, 13.71%; in that of `Cc1nn(CC(C)C)cc1S(=O)(=O)N(C)Cc1nonc1C`, 22.09%. The value for `Cc1ccc(C2CSCCN2C(=O)c2cccs2)o1` (configuration not stated) was -1.514%; that for `CC(c1nc(C(C)(C)C)no1)N1CCN(Cc2ccco2)CC1` (configuration not stated) was 11.7%; that for `Cc1nnc(CN(Cc2ccc3c(c2)OCO3)C2CCCCC2)o1` was 52.33%.

In the case of `COC(=O)N1CCC(Nc2ccc(Cl)c(C#N)n2)C1` (configuration not stated), the “Percent Effect” value stood at 21.5%. In the case of `O=C(CCN1CCCO1)N1CC[C@@H](c2ccc3ccccc3c2)[C@H](O)C1` it was 5.243%. In the case of `O=C(O)C1CCCN1c1nc(C2CC2)cc(C(F)(F)F)n1` (configuration not stated) it was 4.747%; in that of `CSC(C)C(=O)N1CCCN(Cc2nccn2C)CC1` (configuration not stated), -38.31%. In the case of `COc1cccc(CN2CCCCCC2c2sccc2C)c1O` (configuration not stated) it was 53.6%; in that of `O=C(CC1CCN(c2cccnn2)CC1)NCCO`, 12.72%.

`CN1CCCN(CC(CC(=O)Nc2ccc(Cl)cc2)C(=O)O)CC1` (configuration not stated): the “Percent Effect” value is listed as 27.51%.

With `CN1CCC(NC(=O)Nc2ccc(F)c(Br)c2)C1=O` (configuration not stated), the “Percent Effect” value is -9.143%. In the case of `COc1ccc(NC(=O)Cn2c(=O)nc(N)c3cc(C)sc32)cc1` it was 0.3474%; in that of `Cc1cccc(NC2CCN(C(=O)Nc3ccc(F)c(F)c3)CC2)n1`, 108.1%.

On to `CC(C(N)=O)n1nc(-c2cccs2)cc(N)c1=O` (configuration not stated), for which the “Percent Effect” value was -30.4%. In the case of `Cn1ncc2c(NCC3CCCN3c3cccnn3)ncnc21` (configuration not stated) it was 19.68%. For the molecule `Fc1ccc(C2(CNC3=NCCN3)CCCC2)cc1.I`, the “Percent Effect” value was 20.05%. The value for `c1cc(CN2CCCC2c2noc(C3CC3)n2)on1` (configuration not stated) was -61.35%; that for `COCC(=O)N1CCCC1(C(=O)N(C)C)c1cnccn1` (configuration not stated) was 19.92%; that for `CC(C)Oc1ncnc2c1CCN(Cc1ccco1)CC2.O=C(O)C(F)(F)F` was 21.95%. The value for `COCCNc1cc(-c2ccccc2C(N)=O)c2cc[nH]c2n1` was 26.26%; that for `O=C(NC1CCCN(Cc2c(F)cccc2F)C1)c1cc[nH]n1` (configuration not stated) was -25.78%. In the case of `CC(C)(C)c1noc(CN2CCCc3cc(OC(F)(F)F)ccc32)n1` it was 12.22%. On to `CCCN1CCC(Cc2noc(-c3cccnc3OC)n2)CC1`, for which the “Percent Effect” value is listed as 20.11%. In the case of `Cc1occc1-c1nc(NC2CCCC2)ncc1-c1ccccn1` it was 85.8%; in that of `CCOC(=O)CCC(=O)N1CCC(CSCc2ccco2)CC1`, 59.48%. The value for `O=C(c1cc(C2CC2)[nH]n1)N1CCN(Cc2ccccc2)CC1` was 7.865%; that for `O=C(c1ccncc1)N1CCc2[nH]nc(Nc3ccccc3)c2C1` was -24.78%. In the case of `COc1cc(CN2CCN(c3cccc(OC)c3)C(=O)C2)cc(OC)c1` it was 8.627%; in that of `CCc1ccc(NC(=O)C(C)N2CCN(Cc3ncc[nH]3)CC2)cc1` (configuration not stated), -0.1574%; in that of `O=C(c1ccc(-n2cnnc2)cc1)N1CCCC(n2ccnc2)C1` (configuration not stated), 15.63%. With `CC(C)c1noc(C[S+]([O-])CC(=O)Nc2cc(F)ccc2F)n1` (configuration not stated), the “Percent Effect” value was determined as 57.68%. On to `CC(C)(C)n1ncc(NCc2ccccc2)c(Cl)c1=O`, for which the “Percent Effect” value stood at -56.94%. The value for `CC(=O)N[C@@H]1CN(Cc2cccs2)C[C@H]1c1ccc(C)o1` was 10.2%.

For the molecule `CCCc1cc(=O)[nH]c(-n2nc(-c3cccs3)cc2N)n1`, the “Percent Effect” value came out at 94.38%. The value for `Cn1cc(-c2c(C#N)c(N)nc3c2CCc2[nH]ccc2-3)cn1` was 95.48%; that for `Cc1nc([C@@H]2C[C@@H]3CCN(C(=O)Cc4ccsc4)C[C@H]3O2)no1` was -0.3005%; that for `CC[C@H]1N(CC2CCC2)CCC[C@]12CCC(=O)N2Cc1ccncc1.O=C(O)C(F)(F)F.O=C(O)C(F)(F)F` was 23.16%. In the case of `CC(=O)N1CCc2[nH]cnc2C12CCN(C(=O)Cc1cccs1)CC2` it was 5.963%; in that of `CC(=O)N1CCC(c2ncc(C(=O)Nc3ccccc3)c(C)n2)CC1`, 16.5%. The value for `COCCN(C)C(C(=O)O)c1ccc2ccccc2c1` (configuration not stated) was -16.36%; that for `Cc1cc2nccc(C3CCN(C(=O)c4ccccc4F)CC3)n2n1` was 6.226%.

In the case of `COc1ccccc1C(=O)N1CCC(Nc2ccc(C)nn2)CC1`, the “Percent Effect” value amounted to 2.292%. In the case of `CNc1cc(CCNC(=O)CC(C)C)nc(-c2ccccn2)n1` it was 53.37%. For `c1ccc2sc(CN3CCCC3c3noc(C4CC4)n3)nc2c1` (configuration not stated), the “Percent Effect” value is 50.21%. Regarding `CCCn1cc(Cl)c(C(=O)N2C[C@H]3C[C@H](OC)C[C@H]3C2)n1`, the “Percent Effect” value is listed as 4.304%. As for `Clc1ccc(COCC2CCN(Cc3ccccn3)CC2)cc1.O=C(O)C(=O)O`, the “Percent Effect” value is listed as 33.78%. As to `COc1ccccc1OC1CN(C(=O)c2ccc(C(C)=O)s2)C1`, the “Percent Effect” value was found to be -4.28%. The value for `Cc1nc([C@@H]2C[C@@H]3CCN(C(=O)Cc4cccs4)C[C@H]3O2)no1` was 53.11%; that for `CC(C)CC(=O)N1Cc2ccccc2CC1C(=O)Nc1nncs1` (configuration not stated) was 29.19%.

`CCn1nc(C)c2nc(C)nc(NC3CCCC3)c21`: the “Percent Effect” value was determined as 42.26%. In the case of `CNC(=O)c1cc2ccccc2n1C` it was -0.05075%; in that of `CC(NC(=O)Nc1nccs1)C(=O)NC1CCCC1` (configuration not stated), 13.09%; in that of `CC(=O)N1CC2(CCNCC2)c2cc(Cl)ccc21.Cl`, 63.2%. For `CC(Oc1ccccc1C(F)(F)F)C(=O)NCC(N)=O` (configuration not stated), the “Percent Effect” value is recorded as -32.94%. For `CC(C)n1cnnc1Cn1ccc2ncccc2c1=O`, the “Percent Effect” value came out at -16.96%. In the case of `CC(C)NC(=O)N1CCC[C@H]1C(=O)NCCCc1cccc(F)c1` it was -6.686%. In the case of `Cc1ccc(-c2noc(C3CCN3C(=O)c3ccn(C)n3)n2)s1` (configuration not stated) it was 54.98%. The value for `CNC(=O)COc1ccc(CNCc2c(C)nn(C)c2N(C)C)cc1` was -6.953%.
